# Experimental data taken from PubChem BioAssay (Tox21).
# Results filed as inconclusive are left out. Where a call stands in place of a potency, no number is given. Unmarked numbers belong to inactive results. Active and inactive are the calls of the source. Unless noted, the call rests on the fitted dose curve; in most records, active means well fitted curve in the direction sought with a large enough effect in the repeat runs; inconclusive means weak or mixed curves; inactive means no such curve, though single readings can be large; an effect the other way counts as inactive or inconclusive.
# Experiments:
# [1] = target: Luciferin 4-monooxygenase (Photinus pyralis) (UniProt P08659); test: qHTS assay to identify small molecule inhibitors of firefly luciferase (AID 1224835); further: nearly all actives have a fitted effect of over 25% in size; further: potency means the concentration at half of the fitted maximal effect; on activity change, negative = inhibition: series mostly up to about 120 µM
# Luciferin 4-monooxygenase (Photinus pyralis), sequence (P08659 whole entry, looked up): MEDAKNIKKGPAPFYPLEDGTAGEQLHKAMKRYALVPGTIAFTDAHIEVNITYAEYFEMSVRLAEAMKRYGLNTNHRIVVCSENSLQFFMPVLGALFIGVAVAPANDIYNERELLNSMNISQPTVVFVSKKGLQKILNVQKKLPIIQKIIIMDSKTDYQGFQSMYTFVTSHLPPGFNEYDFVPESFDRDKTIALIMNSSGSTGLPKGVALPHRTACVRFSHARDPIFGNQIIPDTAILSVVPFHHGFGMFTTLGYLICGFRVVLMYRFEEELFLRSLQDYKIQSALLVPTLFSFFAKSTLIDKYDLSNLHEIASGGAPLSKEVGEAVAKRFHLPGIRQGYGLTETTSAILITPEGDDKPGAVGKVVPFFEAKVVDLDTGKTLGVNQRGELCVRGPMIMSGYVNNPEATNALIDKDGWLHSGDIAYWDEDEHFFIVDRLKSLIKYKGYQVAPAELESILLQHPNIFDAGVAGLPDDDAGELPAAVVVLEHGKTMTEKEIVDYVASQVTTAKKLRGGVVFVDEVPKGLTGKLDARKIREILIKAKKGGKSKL
# Procedure, shortened: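 Biochemical qHTS: compounds run as interplate titrations against purified firefly enzyme, with D-luciferin and ATP each at its KM concentration. Light output recorded by CCD imaging.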
# [2] = qHTS assay to identify small molecule agonists of the constitutive androstane receptor (CAR) signaling pathway - cell viability counter screen (AID 1224836); further: nearly all actives have a fitted effect of over 45% in size; further: potency means the concentration at half of the fitted maximal effect; on viability change, negative = cytotoxic: series mostly up to about 92 µM
# Procedure, shortened: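 Cells were seeded and incubated 4 hrs. Compounds were added across 15 concentrations together with PK11195 at 0.75 uM final. Plates were incubated 23 hrs at 37 C. CellTiter-Fluor was added and fluorescence measured.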
# [3] = qHTS assay to identify small molecule antagonists of the constitutive androstane receptor (CAR) signaling pathway - cell viability counter screen (AID 1224837); further: nearly all actives have a fitted effect of over 45% in size; further: potency means the concentration at half of the fitted maximal effect; on activity change, negative = cytotoxicity: series mostly up to about 92 µM
# Procedure, shortened: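 Read-out: CellTiter-Fluor fluorescence after 23 hr at 37 C/5% CO2. Cells: HepG2 double-stable for hCAR and CYP2B6-2.2kb. Compounds tested at 15 concentrations in the presence of CITCO, final concentration 50 nM.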
# [4] = target: Nuclear receptor subfamily 1 group I member 3 (Homo sapiens) (UniProt Q14994); test: qHTS assay to identify small molecule antagonists of the constitutive androstane receptor (CAR) signaling pathway (AID 1224838);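 further: HepG2 cells stably expressing hCAR with CYP2B6 luciferase reporter stimulated by CITCO; nearly all actives have a fitted effect of over 40% in size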; further: potency means the concentration at half of the fitted maximal effect
# Nuclear receptor subfamily 1 group I member 3 (Homo sapiens), sequence (Q14994 whole entry, looked up): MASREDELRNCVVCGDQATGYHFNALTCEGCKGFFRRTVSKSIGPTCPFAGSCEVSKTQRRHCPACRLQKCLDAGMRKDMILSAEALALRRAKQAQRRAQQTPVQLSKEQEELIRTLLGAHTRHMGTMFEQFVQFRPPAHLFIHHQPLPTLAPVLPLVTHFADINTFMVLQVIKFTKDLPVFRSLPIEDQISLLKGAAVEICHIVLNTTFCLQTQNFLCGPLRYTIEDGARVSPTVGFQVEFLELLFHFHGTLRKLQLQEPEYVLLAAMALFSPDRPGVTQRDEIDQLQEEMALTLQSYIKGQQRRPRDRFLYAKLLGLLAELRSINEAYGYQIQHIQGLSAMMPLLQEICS
# Procedure, shortened: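 Read-out: ONE-Glo luciferase luminescence after 30 min at room temperature. HepG2-CYP2B6-hCAR double-stable cells, compounds in 15-point titration plus 50 nM CITCO final, 24 h at 37 C/5% CO2.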
# [5] = target: Nuclear receptor subfamily 1 group I member 3 (Homo sapiens) (UniProt Q14994); test: qHTS assay to identify small molecule agonists of the constitutive androstane receptor (CAR) signaling pathway (AID 1224839);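 further: HepG2 cells stably carrying human CAR and a CYP2B6 luciferase reporter; series mostly up to about 92 µM; nearly all actives have a fitted effect of over 15% in size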
# Procedure, shortened: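 Cells were plated and incubated 4 hrs, then dosed with compounds at 15 concentrations. PK11195 was added to 0.75 uM final. After 24 hrs at 37 C, luciferase luminescence was measured.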
# [6] = qHTS assay to identify small molecule antagonists of the estrogen related receptor signaling pathway with the pleiotropic PPARgamma coactivator (PGC) from Tox21 10K library - cell viability counter screen (AID 1224840; active means well fitted cell-killing curve with a large enough effect in the repeat runs, not every such curve was filed as active; further: nearly all actives have a fitted effect of over 40% in size; further: potency means the concentration at half of the fitted maximal effect)
# Procedure, shortened: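 Fluorescence read-out of CellTiter-Fluor viability reagent, added after cells had been exposed to compound in DMSO for 17.5 h at 37 C; 30 min development at 37 C/5% CO2. Cells: PGC/ERR line, 2,000/well.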
# [7] = target: Thyrotropin receptor (Homo sapiens) (UniProt P16473); test: qHTS assay to identify small molecule agonists of the thyroid stimulating hormone receptor (TSHR) signaling pathway (AID 1224843; calls by dose curve; further: nearly all actives have a fitted effect of over 45% in size)
# Thyrotropin receptor (Homo sapiens), sequence (P16473 whole entry, looked up): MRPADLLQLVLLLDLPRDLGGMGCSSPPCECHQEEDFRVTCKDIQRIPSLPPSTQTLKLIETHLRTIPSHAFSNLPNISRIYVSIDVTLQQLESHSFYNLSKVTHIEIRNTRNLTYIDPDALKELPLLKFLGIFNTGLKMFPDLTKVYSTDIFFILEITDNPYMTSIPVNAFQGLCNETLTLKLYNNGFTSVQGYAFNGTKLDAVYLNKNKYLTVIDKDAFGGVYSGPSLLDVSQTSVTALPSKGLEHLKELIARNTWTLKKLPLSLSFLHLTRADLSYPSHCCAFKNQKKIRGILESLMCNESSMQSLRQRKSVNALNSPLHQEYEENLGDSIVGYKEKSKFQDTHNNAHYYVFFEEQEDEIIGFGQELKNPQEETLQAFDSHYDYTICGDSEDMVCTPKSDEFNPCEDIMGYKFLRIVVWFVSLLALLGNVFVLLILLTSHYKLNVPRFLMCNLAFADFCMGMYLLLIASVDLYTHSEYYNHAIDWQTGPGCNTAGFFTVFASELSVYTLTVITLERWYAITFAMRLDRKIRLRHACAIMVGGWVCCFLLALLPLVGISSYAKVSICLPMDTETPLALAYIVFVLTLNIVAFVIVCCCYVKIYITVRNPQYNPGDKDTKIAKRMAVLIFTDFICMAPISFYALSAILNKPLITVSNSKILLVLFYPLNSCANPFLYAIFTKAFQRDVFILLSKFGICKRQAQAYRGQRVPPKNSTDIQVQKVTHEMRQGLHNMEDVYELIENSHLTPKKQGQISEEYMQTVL
# Procedure, shortened: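 HEK293/TSHR, 800 cells/well; cpd 30 min RT; add cAMP-d2 + anti-cAMP-cryptate, 1 h RT; fluorescence read on plate reader. 15-pt titration, n=3.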
# [8] = qHTS assay to identify small molecule agonists of the hypoxia (HIF-1) signaling pathway - cell viability counter screen (AID 1224844; calls by dose curve; further: nearly all actives have a fitted effect of over 50% in size; further: potency means the concentration at half of the fitted maximal effect)
# Procedure, shortened: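 CellTiter-Glo luminescence read-out, 30 min RT, taken in the same wells as the beta-lactamase HRE reporter assay; HRE-bla ME-180 cells, 0.5% dialyzed FBS, 17 hr compound treatment at 37C, 5% CO2.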
# [9] = qHTS assay to identify small molecule agonists of the estrogen related receptor signaling pathway with the pleiotropic PPARgamma coactivator (PGC) from Tox21 10K library (AID 1224842); further: nearly all actives have a fitted effect of over 15% in size
# Procedure, shortened: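 PGC/ERR reporter cell line, 2,000 cells per well, incubated 6 h at 37 C before 23 nL compound in DMSO was added. After 18 h at 37 C, One-Glo luminescence read following 30 min at room temperature.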
smiles,measurement,setting,value
COc1cc(C(C)C)c2c(c1)S(=O)(=O)N(COc1cc(=O)n3cccc(OCCN4CCCCC4)c3n1)C2=O,"activity change, negative = inhibition",[1],-3.11% [at 23.6 µM]
same,"viability change, negative = cytotoxic",[2],-20.4% [at 19 µM]
same,"activity change, negative = cytotoxicity",[3],-19.6% [at 19 µM]
same,"activity, negative = inhibition",[4],-19.4% [at 19 µM]
same,activation,[5],-2.29% [at 19 µM]
same,"viability change, negative = cytotoxic",[6],-15.4% [at 19 µM]
same,activation,[7],-0.216% [at 19 µM]
same,"activity change, negative = cytotoxicity",[8],-17% [at 15.8 µM]
OCCC(O)CO (stereo unspecified),Potency,[1],inactive
same,Potency,[2],inactive
same,Potency,[3],inactive
same,Potency,[4],inactive
same,Potency,[5],inactive
same,Potency,[6],inactive
same,Potency,[7],inactive
same,Potency,[8],inactive
CCCCCCCC/C=C\CCCCCCCC(=O)OCCOC(=O)CCCCCCC/C=C\CCCCCCCC,Potency,[1],inactive
same,Potency,[2],inactive
same,Potency,[3],inactive
same,Potency,[4],inactive
same,Potency,[5],inactive
same,Potency,[6],inactive
same,Potency,[7],inactive
same,Potency,[8],inactive
OCCN1CN(CCO)CN(CCO)C1,Potency,[1],inactive
same,Potency,[2],inactive
same,Potency,[3],inactive
same,Potency,[4],inactive
same,Potency,[5],inactive
same,Potency,[6],inactive
same,Potency,[7],inactive
CC(C)=CCCC(C)CCOC(=O)C(C)C (stereo unspecified),Potency,[1],inactive
same,Potency,[2],inactive
same,Potency,[3],inactive
same,Potency,[4],inactive
same,Potency,[5],inactive
same,Potency,[6],inactive
same,Potency,[7],inactive
same,Potency,[8],inactive
CCOCN(C(=O)CS(=O)(=O)O)c1c(C)cccc1CC,Potency,[1],inactive
same,Potency,[2],inactive
same,Potency,[3],inactive
same,Potency,[4],inactive
same,Potency,[5],inactive
same,Potency,[6],inactive
same,Potency,[7],inactive
same,Potency,[8],inactive
CCOC(=O)CN,Potency,[1],inactive
same,Potency,[2],inactive
same,Potency,[3],inactive
same,Potency,[4],inactive
same,Potency,[5],inactive
same,Potency,[6],inactive
same,Potency,[7],inactive
same,Potency,[8],inactive
CCCCCCCOC(=O)c1ccc(O)cc1,Potency,[1],71 µM (active)
same,Potency,[2],inactive
same,Potency,[3],inactive
same,Potency,[4],inactive
same,Potency,[5],inactive
same,Potency,[6],inactive
same,Potency,[8],55 µM (active)
CCCCCCCCC(C)=O,Potency,[1],inactive
same,Potency,[2],inactive
same,Potency,[3],inactive
same,Potency,[4],inactive
same,Potency,[5],inactive
same,Potency,[6],inactive
same,Potency,[7],inactive
same,Potency,[8],inactive
CCC1CCCCC1,Potency,[1],inactive
same,Potency,[2],inactive
same,Potency,[3],inactive
same,Potency,[4],inactive
same,Potency,[5],inactive
same,Potency,[6],inactive
same,Potency,[9],inactive
same,Potency,[7],inactive
same,Potency,[8],inactive
CC(=O)O[C@@H]1C[C@@H]2CC[C@@]1(C)C2(C)C,Potency,[1],inactive
same,Potency,[2],inactive
same,Potency,[3],inactive
same,Potency,[4],inactive
same,Potency,[5],inactive
same,Potency,[6],inactive
same,Potency,[7],inactive
same,Potency,[8],inactive
CCC(=O)OCCc1ccccc1,Potency,[1],inactive
same,Potency,[2],inactive
same,Potency,[3],inactive
same,Potency,[4],inactive
same,Potency,[5],inactive
same,Potency,[6],inactive
same,Potency,[8],inactive
O=C=NCc1cccc(CN=C=O)c1,"activity change, negative = inhibition",[1],3.61% [at 23.6 µM]
same,"viability change, negative = cytotoxic",[2],-4.88% [at 19 µM]
same,"activity change, negative = cytotoxicity",[3],-0.191% [at 19 µM]
same,"activity, negative = inhibition",[4],-4.42% [at 19 µM]
same,activation,[5],-1.77% [at 19 µM]
same,"viability change, negative = cytotoxic",[6],-5.21% [at 19 µM]
same,activation,[7],1.05% [at 19 µM]
same,"activity change, negative = cytotoxicity",[8],6.46% [at 15.8 µM]
CCO[Si](CCCSSSSCCC[Si](OCC)(OCC)OCC)(OCC)OCC,Potency,[1],inactive
same,Potency,[2],inactive
same,Potency,[3],inactive
same,Potency,[4],inactive
same,Potency,[5],inactive
same,Potency,[6],inactive
same,Potency,[8],19.5 µM (active)
O=S(O)O,"activity change, negative = inhibition",[1],-0.0072% [at 23.6 µM]
same,"viability change, negative = cytotoxic",[2],7.71% [at 19 µM]
same,"activity change, negative = cytotoxicity",[3],-3.41% [at 19 µM]
same,"activity, negative = inhibition",[4],-9.95% [at 19 µM]
same,activation,[5],-1.32% [at 19 µM]
same,"viability change, negative = cytotoxic",[6],-6.77% [at 19 µM]
same,activation,[7],2.79% [at 19 µM]
same,"activity change, negative = cytotoxicity",[8],0.552% [at 15.8 µM]
C[Si](C)O[Si](C)C,Potency,[1],inactive
same,Potency,[2],inactive
same,Potency,[3],inactive
same,Potency,[4],inactive
same,Potency,[5],inactive
same,Potency,[6],inactive
same,Potency,[7],inactive
same,Potency,[8],inactive
OCCCCl,Potency,[1],inactive
same,Potency,[2],inactive
same,Potency,[3],inactive
same,Potency,[4],inactive
same,Potency,[5],inactive
same,Potency,[6],inactive
same,Potency,[9],inactive
same,Potency,[7],inactive
same,Potency,[8],inactive
NC(=O)C(=O)N/N=C/c1ccc([N+](=O)[O-])o1,Potency,[1],inactive
same,Potency,[2],inactive
same,Potency,[3],inactive
same,Potency,[4],inactive
same,Potency,[5],inactive
same,Potency,[6],inactive
same,Potency,[8],inactive
Brc1ccccn1,Potency,[1],inactive
same,Potency,[2],inactive
same,Potency,[3],inactive
same,Potency,[4],inactive
same,Potency,[5],inactive
same,Potency,[6],inactive
same,Potency,[7],inactive
same,Potency,[8],inactive
CCCC(O)C(O)CO (stereo unspecified),Potency,[1],inactive
same,Potency,[2],inactive
same,Potency,[3],inactive
same,Potency,[4],inactive
same,Potency,[5],inactive
same,Potency,[6],inactive
same,Potency,[7],inactive
same,Potency,[8],inactive
CC1CCCCC1,Potency,[1],inactive
same,Potency,[2],inactive
same,Potency,[3],inactive
same,Potency,[4],inactive
same,Potency,[5],inactive
same,Potency,[6],inactive
same,Potency,[7],inactive
same,Potency,[8],inactive
CCCCCCCCCCCCN(CCO)CCO,Potency,[1],inactive
same,Potency,[2],68.3 µM (active)
same,Potency,[3],68.3 µM (active)
same,Potency,[4],68.3 µM (active)
same,Potency,[5],inactive
same,Potency,[6],60.9 µM (active)
same,Potency,[9],inactive
same,Potency,[7],inactive
CCc1cccc(C)c1,Potency,[1],inactive
same,Potency,[2],inactive
same,Potency,[3],inactive
same,Potency,[4],inactive
same,Potency,[5],inactive
same,Potency,[6],inactive
same,Potency,[7],inactive
same,Potency,[8],inactive
C/C=C/C(=O)C1=C(C)CCCC1(C)C,Potency,[1],inactive
same,Potency,[2],inactive
same,Potency,[3],inactive
same,Potency,[4],inactive
same,Potency,[5],inactive
same,Potency,[6],inactive
same,Potency,[9],inactive
same,Potency,[7],inactive
COc1ccccc1C=O,Potency,[1],inactive
same,Potency,[2],inactive
same,Potency,[3],inactive
same,Potency,[4],inactive
same,Potency,[5],inactive
same,Potency,[6],inactive
same,Potency,[7],inactive
same,Potency,[8],inactive
COc1cccc(O)c1,Potency,[1],inactive
same,Potency,[2],inactive
same,Potency,[3],inactive
same,Potency,[4],inactive
same,Potency,[5],inactive
same,Potency,[6],inactive
same,Potency,[8],inactive
CSc1c(Cl)c(Cl)c(Cl)c(Cl)c1Cl,Potency,[1],inactive
same,Potency,[2],inactive
same,Potency,[3],inactive
same,Potency,[4],inactive
same,Potency,[6],inactive
Oc1cc2ccccc2cc1O,Potency,[1],inactive
same,Potency,[2],inactive
same,Potency,[3],inactive
same,Potency,[4],inactive
same,Potency,[5],inactive
same,Potency,[7],inactive
same,Potency,[8],inactive
